The campaign covered roughly 5,500 compounds. About 2,000 (36%) were called active. Roughly 18% stayed inconclusive and do not appear here. Rule as the data show it: active = normalized growth mostly below about 0.91 (no sharp cut-off); inconclusive = no clear call, values can overlap the other calls; inactive = mostly above about 0.92. The list shows a part of the results.
Experiment: chemical genetic growth profiling, strain panel (AID 1159580);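 also: tested at 20 µM; growth read once vehicle control cultures reached saturation at 30 °C; 1 = growth at the plate median or of vehicle wells; lower values mean less growth of the strain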
Details: growth OD
[1] = S. cerevisiae deletion strains, locus YAL013W, strain DEP1, stronger effect = lower value
[2] = S. cerevisiae deletion strains, locus YNL128W, strain TEP1, stronger effect = lower value
[3] = S. cerevisiae deletion strains, locus YPL241C, strain CIN2, stronger effect = lower value
[4] = S. cerevisiae deletion strains, locus YBR021W, strain FUR4, stronger effect = lower value
[5] = S. cerevisiae deletion strains, locus YBR229C, strain ROT2, stronger effect = lower value
[6] = S. cerevisiae deletion strains, locus YCL029C, strain bik1, stronger effect = lower value
[7] = S. cerevisiae deletion strains, locus YDL035C, strain GPR1, stronger effect = lower value
[8] = S. cerevisiae deletion strains, locus YDL074C, strain BRE1, stronger effect = lower value
[9] = S. cerevisiae deletion strains, locus YDL101C, strain DUN1, stronger effect = lower value
[10] = S. cerevisiae deletion strains, locus YDL134C, strain PPH21, stronger effect = lower value
[11] = S. cerevisiae deletion strains, locus YDL185W, strain tfp1, stronger effect = lower value
[12] = S. cerevisiae deletion strains, locus YDL192W, strain arf1, stronger effect = lower value
[13] = S. cerevisiae deletion strains, locus YDR101C, strain arx1, stronger effect = lower value
[14] = S. cerevisiae deletion strains, locus YDR150W, strain NUM1, stronger effect = lower value
[15] = S. cerevisiae deletion strains, locus YDR162C, strain NBP2, stronger effect = lower value
[16] = S. cerevisiae deletion strains, locus YDR318W, strain mcm21, stronger effect = lower value
[17] = S. cerevisiae deletion strains, locus YDR388W, stronger effect = lower value
[18] = S. cerevisiae deletion strains, locus YDR502C, strain sam2, stronger effect = lower value
[19] = S. cerevisiae deletion strains, locus YEL061C, strain CIN8, stronger effect = lower value
[20] = S. cerevisiae deletion strains, locus YER110C, stronger effect = lower value
[21] = S. cerevisiae deletion strains, locus YER155C, strain BEM2, stronger effect = lower value
[22] = S. cerevisiae deletion strains, locus YER167W, strain BCK2, stronger effect = lower value
[23] = S. cerevisiae deletion strains, locus YGL078C, strain dbp3, stronger effect = lower value
[24] = S. cerevisiae deletion strains, locus YGL086W, strain mad1, stronger effect = lower value
[25] = S. cerevisiae deletion strains, locus YGL248W, strain PDE1, stronger effect = lower value
[26] = S. cerevisiae deletion strains, locus YGR078C, strain PAC10, stronger effect = lower value
[27] = S. cerevisiae deletion strains, locus YGR135W, strain pre9, stronger effect = lower value
[28] = S. cerevisiae deletion strains, locus YGR229C, strain SMI1, stronger effect = lower value
[29] = S. cerevisiae deletion strains, locus YGR252W, strain gcn5, stronger effect = lower value
[30] = S. cerevisiae deletion strains, locus YHR030C, strain SLT2, stronger effect = lower value
[31] = S. cerevisiae deletion strains, locus YHR079C, strain IRE1 (second series), stronger effect = lower value
[32] = S. cerevisiae deletion strains, locus YHR094C, strain hxt1, stronger effect = lower value
[33] = S. cerevisiae deletion strains, locus YHR129C, strain ARP1, stronger effect = lower value
[34] = S. cerevisiae deletion strains, locus YHR200W, strain rpn10, stronger effect = lower value
[35] = S. cerevisiae deletion strains, locus YIL066C, strain RNR3, stronger effect = lower value
[36] = S. cerevisiae deletion strains, locus YIL073C, strain SPO22, stronger effect = lower value
[37] = S. cerevisiae deletion strains, locus YIL125W, strain kgd1, stronger effect = lower value
[38] = S. cerevisiae deletion strains, locus YIR030C, strain dcg1, stronger effect = lower value
[39] = S. cerevisiae deletion strains, locus YJL095W, strain BCK1, stronger effect = lower value
[40] = S. cerevisiae deletion strains, locus YJL134W, strain LCB3, stronger effect = lower value
[41] = S. cerevisiae deletion strains, locus YJL168C, strain set2, stronger effect = lower value
[42] = S. cerevisiae deletion strains, locus YJL187C, strain SWE1 (second series), stronger effect = lower value
[43] = S. cerevisiae deletion strains, locus YJR043C, strain POL32, stronger effect = lower value
[44] = S. cerevisiae deletion strains, locus YJR075W, strain HOC1, stronger effect = lower value
[45] = S. cerevisiae deletion strains, locus YKL009W, strain mrt4, stronger effect = lower value
[46] = S. cerevisiae deletion strains, locus YKL068W, stronger effect = lower value
[47] = S. cerevisiae deletion strains, locus YKL085W, strain MDH1 (second series), stronger effect = lower value
[48] = S. cerevisiae deletion strains, locus YKL085W, strain MDH1, stronger effect = lower value
[49] = S. cerevisiae deletion strains, locus YKL190W, strain CNB1, stronger effect = lower value
[50] = S. cerevisiae deletion strains, locus YKR001C, strain vps1, stronger effect = lower value
[51] = S. cerevisiae deletion strains, locus YLR039C, strain RIC1, stronger effect = lower value
[52] = S. cerevisiae deletion strains, locus YLR058C, strain SHM2, stronger effect = lower value
[53] = S. cerevisiae deletion strains, locus YLR102C, strain apc9, stronger effect = lower value
[54] = S. cerevisiae deletion strains, locus YLR262C, strain YPT6, stronger effect = lower value
[55] = S. cerevisiae deletion strains, locus YLR268W, strain sec22, stronger effect = lower value
[56] = S. cerevisiae deletion strains, locus YLR330W, strain CHS5, stronger effect = lower value
[57] = S. cerevisiae deletion strains, locus YLR342W, strain FKS1 (second series), stronger effect = lower value
[58] = S. cerevisiae deletion strains, locus YLR371W, strain rom2, stronger effect = lower value
[59] = S. cerevisiae deletion strains, locus YLR418C, strain cdc73, stronger effect = lower value
[60] = S. cerevisiae deletion strains, locus YML016C, strain PPZ1, stronger effect = lower value
[61] = S. cerevisiae deletion strains, locus YML032C, strain rad52, stronger effect = lower value
[62] = S. cerevisiae deletion strains, locus YML124C, strain tub3, stronger effect = lower value
[63] = S. cerevisiae deletion strains, locus YMR078C, strain ctf18, stronger effect = lower value
[64] = S. cerevisiae deletion strains, locus YMR223W, strain ubp8, stronger effect = lower value
[65] = S. cerevisiae deletion strains, locus YMR263W, strain SAP30, stronger effect = lower value
[66] = S. cerevisiae deletion strains, locus YMR307W, strain GAS1, stronger effect = lower value
[67] = S. cerevisiae deletion strains, locus YNL067W, strain RPL9B, stronger effect = lower value
[68] = S. cerevisiae deletion strains, locus YNL153C, strain GIM3, stronger effect = lower value
[69] = S. cerevisiae deletion strains, locus YNL233W, strain BNI4, stronger effect = lower value
[70] = S. cerevisiae deletion strains, locus YNL250W, strain rad50, stronger effect = lower value
[71] = S. cerevisiae deletion strains, locus YNL271C, strain bni1, stronger effect = lower value
[72] = S. cerevisiae deletion strains, locus YNL298W, strain CLA4, stronger effect = lower value
[73] = S. cerevisiae deletion strains, locus YNL307C, strain MCK1, stronger effect = lower value
[74] = S. cerevisiae deletion strains, locus YNL322C, strain KRE1, stronger effect = lower value
[75] = S. cerevisiae deletion strains, locus YNR052C, strain pop2, stronger effect = lower value
[76] = S. cerevisiae deletion strains, locus YOL006C, strain TOP1, stronger effect = lower value
[77] = S. cerevisiae deletion strains, locus YOL012C, strain htz1
[78] = S. cerevisiae deletion strains, locus YOL147C, strain pex11, stronger effect = lower value
[79] = S. cerevisiae deletion strains, locus YOR061W, strain CKA2, stronger effect = lower value
[80] = S. cerevisiae deletion strains, locus YOR069W, strain VPS5, stronger effect = lower value
[81] = S. cerevisiae deletion strains, locus YOR136W, strain idh2, stronger effect = lower value
[82] = S. cerevisiae deletion strains, locus YOR144C, strain elg1, stronger effect = lower value
[83] = S. cerevisiae deletion strains, locus YOR184W, strain ser1, stronger effect = lower value
[84] = S. cerevisiae deletion strains, locus YOR316C, strain cot1, stronger effect = lower value
[85] = S. cerevisiae deletion strains, locus YPL055C, strain LGE1, stronger effect = lower value
[86] = S. cerevisiae deletion strains, locus YPR119W, strain clb2, stronger effect = lower value
[87] = S. cerevisiae deletion strains, locus YPR141C, strain kar3, stronger effect = lower value
[88] = S. cerevisiae deletion strains, locus YPR163C, strain tif3, stronger effect = lower value
[89] = S. cerevisiae deletion strains, locus YPR167C, strain met16, stronger effect = lower value
[90] = S. cerevisiae deletion strains, strain wtn01, stronger effect = lower value
[91] = S. cerevisiae strains, strain wild type, stronger effect = lower value

Measured: normalized growth

Nc1ncn(C2OC(CO)C(O)C2O)c(=O)n1 (configuration not stated)
inactive: [1] 1.02 | S. cerevisiae deletion strains, locus YAL040C, strain CLN3, stronger effect = lower value 0.999 | S. cerevisiae deletion strains, locus YCL061C, strain MRC1 (second series), stronger effect = lower value 0.999 | S. cerevisiae deletion strains, locus YER002W, strain NOP16, stronger effect = lower value 0.997 | [2] 0.994 | S. cerevisiae deletion strains, locus YNL175C, strain NOP13, stronger effect = lower value 0.992 | S. cerevisiae deletion strains, locus YNL197C, strain WHI3, stronger effect = lower value 1.01 | S. cerevisiae deletion strains, locus YNL224C, strain SQS1, stronger effect = lower value 0.988 | S. cerevisiae deletion strains, locus YOR083W, strain WHI5 (second series), stronger effect = lower value 1 | [3] 1

NCCCCCCNS(=O)(=O)c1cccc2c(Cl)cccc12
inactive: [1] 1 | [4] 1 | [5] 0.982 | [6] 0.983 | [7] 0.989 | [8] 1.02 | [9] 0.991 | [10] 0.985 | [11] 0.986 | [12] 0.996 | [13] 0.997 | [14] 0.987 | [15] 1.01 | [16] 0.973 | [17] 0.99 | [18] 0.984 | [19] 0.995 | [20] 0.99 | [21] 1.01 | [22] 0.979 | [23] 0.998 | [24] 0.958 | [25] 0.968 | [26] 1 | [27] 0.988 | [28] 1.01 | [29] 0.908 | [30] 0.989 | [31] 0.978 | [32] 1 | [33] 1 | [34] 0.979 | [35] 0.996 | [36] 0.957 | [37] 0.997 | [38] 0.992 | [39] 0.988 | [40] 0.995 | [41] 0.994 | [42] 0.993 | [43] 0.971 | [44] 1.02 | [45] 0.953 | [46] 0.999 | [47] 0.991 | [48] 0.991 | [49] 0.996 | [50] 0.983 | [51] 1.01 | [52] 0.988 | [53] 1 | [54] 1.02 | [55] 0.999 | [56] 0.997 | [57] 0.935 | [58] 0.993 | [59] 1 | [60] 0.989 | [61] 0.961 | [62] 0.987 | [63] 0.98 | [64] 0.961 | [65] 1.01 | [66] 0.942 | [67] 1.01 | [2] 1.01 | [68] 1 | [69] 0.996 | [70] 0.981 | [71] 0.997 | [72] 0.983 | [73] 0.965 | [74] 0.995 | [75] 0.974 | [76] 0.955 | [77] 0.747 | [78] 0.994 | [79] 0.995 | [80] 0.988 | [81] 0.991 | [82] 0.993 | [83] 0.961 | [84] 0.986 | [85] 1.04 | [3] 0.998 | [86] 1 | [87] 0.999 | [88] 0.985 | [89] 0.986 | [90] 0.981 | [91] 0.997

Cc1ccc2c(c1)C1(C)CCCC(C)(C(=O)O)C1CC2 (configuration not stated)
inactive: [1] 0.982 | [4] 1.04 | [5] 0.972 | [6] 0.998 | [7] 0.99 | [8] 0.951 | [9] 0.975 | [10] 0.992 | [11] 0.95 | [12] 1 | [13] 1.01 | [14] 0.992 | [15] 0.907 | [16] 1.02 | [17] 1.01 | [18] 0.984 | [19] 0.993 | [20] 0.991 | [21] 1.01 | [22] 1.01 | [23] 0.96 | [24] 1.03 | [25] 0.994 | [26] 0.979 | [27] 0.96 | [28] 0.979 | [29] 1.06 | [30] 1.02 | [31] 1.01 | [32] 0.996 | [33] 1.01 | [34] 1.01 | [35] 0.994 | [36] 1.03 | [37] 0.986 | [38] 0.998 | [39] 1 | [40] 1.01 | [41] 1 | [42] 0.968 | [43] 1.05 | [44] 1.01 | [45] 0.999 | [46] 0.982 | [47] 0.997 | [48] 0.997 | [49] 0.989 | [50] 1.01 | [51] 0.862 | [52] 0.989 | [53] 0.989 | [54] 0.806 | [55] 0.965 | [56] 1 | [57] 1.06 | [58] 1.02 | [59] 0.967 | [60] 0.998 | [61] 1.03 | [62] 1 | [63] 0.994 | [64] 1.03 | [65] 0.973 | [66] 0.976 | [67] 0.974 | [2] 0.949 | [68] 0.957 | [69] 0.993 | [70] 0.972 | [71] 0.994 | [72] 0.968 | [73] 1.01 | [74] 0.997 | [75] 1.02 | [76] 0.956 | [77] 1.15 | [78] 1 | [79] 0.973 | [80] 1 | [81] 1.01 | [82] 1 | [83] 1.05 | [84] 0.999 | [85] 0.946 | [3] 0.997 | [86] 1 | [87] 0.939 | [88] 1 | [89] 0.995 | [90] 0.999 | [91] 0.993

Reference: PubChem BioAssay AID1159580 (chemical genetic matrix, 2015)
